Reference: ChEMBL document CHEMBL1961873, “Compounds: GSK PKIS; Assays: Nanosyn kinase panel” (2012)

target: Non-receptor tyrosine-protein kinase TYK2 (Homo sapiens) (UniProt P29597); conditions: at 0.1 µM;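 further: each value is a mean of the inhibition readings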
Sequence (P29597 whole entry): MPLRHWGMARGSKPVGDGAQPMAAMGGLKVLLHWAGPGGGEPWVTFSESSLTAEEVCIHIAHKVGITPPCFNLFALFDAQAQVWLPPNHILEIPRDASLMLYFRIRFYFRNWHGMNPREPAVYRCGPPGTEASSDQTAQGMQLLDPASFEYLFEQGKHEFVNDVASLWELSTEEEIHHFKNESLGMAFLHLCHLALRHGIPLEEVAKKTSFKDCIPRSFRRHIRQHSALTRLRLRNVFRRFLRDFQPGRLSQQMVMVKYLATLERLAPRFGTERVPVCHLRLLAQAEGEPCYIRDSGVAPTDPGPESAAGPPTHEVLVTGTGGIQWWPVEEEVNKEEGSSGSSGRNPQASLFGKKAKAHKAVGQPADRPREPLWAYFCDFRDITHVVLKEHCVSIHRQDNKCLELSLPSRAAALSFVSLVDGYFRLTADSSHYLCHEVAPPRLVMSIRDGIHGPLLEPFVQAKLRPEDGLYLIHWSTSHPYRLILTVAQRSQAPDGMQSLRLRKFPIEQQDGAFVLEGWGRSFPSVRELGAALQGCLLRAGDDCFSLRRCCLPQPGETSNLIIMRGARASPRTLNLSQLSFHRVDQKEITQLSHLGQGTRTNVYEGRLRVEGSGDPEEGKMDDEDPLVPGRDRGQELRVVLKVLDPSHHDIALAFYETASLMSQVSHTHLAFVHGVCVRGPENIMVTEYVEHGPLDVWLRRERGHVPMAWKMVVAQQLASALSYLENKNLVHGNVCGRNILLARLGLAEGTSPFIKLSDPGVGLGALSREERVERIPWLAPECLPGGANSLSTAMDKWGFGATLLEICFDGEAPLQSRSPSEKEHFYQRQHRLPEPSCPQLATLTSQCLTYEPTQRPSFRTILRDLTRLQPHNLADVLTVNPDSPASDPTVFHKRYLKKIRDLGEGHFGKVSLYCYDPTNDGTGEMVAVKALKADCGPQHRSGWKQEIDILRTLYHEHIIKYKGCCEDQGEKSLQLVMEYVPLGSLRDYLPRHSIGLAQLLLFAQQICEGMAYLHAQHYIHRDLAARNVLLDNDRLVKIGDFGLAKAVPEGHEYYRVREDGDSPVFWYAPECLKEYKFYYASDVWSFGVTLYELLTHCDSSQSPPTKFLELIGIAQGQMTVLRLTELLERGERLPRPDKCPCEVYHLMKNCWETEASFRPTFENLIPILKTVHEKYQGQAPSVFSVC

| SMILES | inhibition |
| --- | --- |
| Fc1ccc(-c2nc3n(c2-c2ccncc2)CCS3)cc1 | -8.34% |
| Fc1ccc(-c2ncn(C3CCNCC3)c2-c2ccnc(Oc3ccc4c(c3)OCO4)n2)cc1 | -2.53% |
| Fc1ccc(-c2c(-c3ccncc3)nc3n2CCS3)cc1 | -0.68% |
| O=C(Nc1n[nH]c2nc(-c3ccc(O)cc3)c(Br)cc12)C1CC1 | -1.54% |
| CN(C)CCOc1ccc(-c2cc(-c3ccc4c(c3)CCC4=NO)c(-c3ccncc3)o2)cc1 | 0.89% |
| COc1ccc(C2=C(N3CCc4ccccc43)C(=O)NC2=O)cc1 | -3.26% |
| CN(c1ccc(NC(=O)Nc2c(Cl)cccc2Cl)cc1)c1ccnc(Nc2cccc(CS(C)(=O)=O)c2)n1 | -2.98% |
| Cc1ccc(C(=O)NC2CCC2)cc1-c1ccc(C(=O)NCC2CC2)cc1 | -0.8% |
| COc1cccc(-n2cnc3c(N/N=C/c4ccncc4)ncnc32)c1 | 3.07% |
| Cc1ccc(C(=O)NC(C)C)cc1-c1ccc(C(=O)NCC2CC2)cc1 | 1.94% |
| NC(=O)Cc1ccccc1Oc1nccc(-c2c(-c3ccc(F)cc3)ncn2C2CCNCC2)n1 | -1.14% |
| O=C1Nc2ccccc2/C1=C/Nc1ccc(-n2cncn2)cc1 | -4.51% |
| c1ccc(Oc2ccc(Nc3ncc(-c4ccccc4)o3)cc2)cc1 | -0.13% |
| COc1cc2ncn(-c3cc(OCc4ccccc4C(F)(F)F)c(C(C)=O)s3)c2cc1OC | -1.78% |
| COc1ccc2ncn(-c3cc(O[C@H](C)c4ccccc4Cl)c(C(N)=O)s3)c2c1 | -5.25% |
| CCc1nccc2c1nc(-c1nonc1N)n2CC | 1.46% |
| CN(C)c1ccc2c(c1)/C(=C/Nc1ccc(S(N)(=O)=O)cc1)C(=O)N2 | 1.02% |
| COc1cc2ncn(-c3cc(OCc4cccs4)c(C(N)=O)s3)c2cc1OC | -2.34% |

target: T1, Dual specificity protein kinase TTK (Homo sapiens) (UniProt P33981); conditions: at 1 µM;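 further: reported figures are mean TTK inhibition at 1 µM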
T1 sequence (whole entry): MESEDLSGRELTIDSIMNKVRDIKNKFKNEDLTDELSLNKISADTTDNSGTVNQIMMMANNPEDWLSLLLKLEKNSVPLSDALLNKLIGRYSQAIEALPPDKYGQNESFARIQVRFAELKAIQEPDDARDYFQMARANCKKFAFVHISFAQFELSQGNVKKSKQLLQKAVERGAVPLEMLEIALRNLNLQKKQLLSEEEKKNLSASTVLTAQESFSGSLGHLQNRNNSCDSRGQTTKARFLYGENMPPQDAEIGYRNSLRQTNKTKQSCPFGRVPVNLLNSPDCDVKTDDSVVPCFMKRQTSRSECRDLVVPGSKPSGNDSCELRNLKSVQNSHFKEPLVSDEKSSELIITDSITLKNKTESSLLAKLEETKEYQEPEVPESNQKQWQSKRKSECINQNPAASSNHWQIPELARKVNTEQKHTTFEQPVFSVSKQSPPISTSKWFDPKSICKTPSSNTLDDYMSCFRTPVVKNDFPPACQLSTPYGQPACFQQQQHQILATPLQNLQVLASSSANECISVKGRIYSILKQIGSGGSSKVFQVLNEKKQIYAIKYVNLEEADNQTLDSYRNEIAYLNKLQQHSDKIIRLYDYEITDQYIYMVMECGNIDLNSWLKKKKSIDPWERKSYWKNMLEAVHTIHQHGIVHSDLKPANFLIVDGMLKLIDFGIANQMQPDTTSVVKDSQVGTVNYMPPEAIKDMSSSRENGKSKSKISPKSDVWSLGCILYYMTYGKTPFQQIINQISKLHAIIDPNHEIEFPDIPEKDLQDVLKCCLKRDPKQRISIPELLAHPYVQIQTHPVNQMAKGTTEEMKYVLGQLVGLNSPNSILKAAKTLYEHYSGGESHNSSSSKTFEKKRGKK

| SMILES | inhibition |
| --- | --- |
| O=C1Nc2ccc(I)cc2C1=Cc1cc(Br)c(O)c(Br)c1 | 13.3% |
| CCS(=O)(=O)c1ccc(OC)c(Nc2ncc(-c3cccc(-c4ccccc4F)c3)o2)c1 | 3.52% |
| COc1ccc(-c2ccc3c(NC(=O)C4CC4)n[nH]c3n2)cc1 | 8.48% |
| CCc1ccc(Oc2nccc(-c3c(-c4ccc(F)cc4)ncn3C3CCNCC3)n2)cc1 | 4.86% |
| NCc1ccc(-n2c(-c3nonc3N)nc3cnccc32)cc1 | 10.1% |
| CN1CCN(CCCNc2nc3ccc(Oc4ccc(NC(=O)Nc5cc(C(F)(F)F)ccc5F)cc4)cc3[nH]2)CC1 | 20.8% |
| NS(=O)(=O)c1ccc(Nc2cc(-c3ccc(O)c(F)c3)n[nH]2)cc1 | 10% |
| NS(=O)(=O)c1ccc(N/N=C2\C(=O)Nc3ccc(-c4cnco4)cc32)cc1 | 52.8% |
| CCc1cccc(CC)c1/C=C/c1cncc(C(=O)NC)c1 | -0.69% |
| FC(F)(F)c1cccc(Nc2nccc(-c3cnn4nc(-c5ccccc5)ccc34)n2)c1 | 6.07% |
| COc1ccc2cc(-c3c(-c4ccncc4)nc(-c4ccc([S+](C)[O-])cc4C)n3C)ccc2c1 (configuration not stated) | 1.61% |
| CCS(=O)(=O)c1ccc(OC)c(Nc2ncc(-c3ccccc3Cl)o2)c1 | 9.34% |
| C[C@@H](Oc1cc(-n2cnc3ccc(OCC4CCN(C)CC4)cc32)sc1C(N)=O)c1ccccc1Cl | 43.2% |
| C[C@@H](Oc1cc(-n2cnc3ccc(OC4CCN(C)CC4)cc32)sc1C(N)=O)c1ccccc1Cl | 8.91% |
| CCN(CC)Cc1ccc(Nc2nccc(-c3cnn4ncccc34)n2)cc1 | 29.4% |
| Fc1ccc(-c2ncn(CCCN3CCOCC3)c2-c2ccncc2)cc1 | 5.54% |
| Fc1ccc(-c2nc3n(c2-c2ccncc2)CCS3)cc1 | 9.6% |

| SMILES | inhibition |
| --- | --- |
| Fc1ccc(-c2ncn(C3CCNCC3)c2-c2ccnc(Oc3ccc4c(c3)OCO4)n2)cc1 | 9.25% |
| Fc1ccc(-c2c(-c3ccncc3)nc3n2CCS3)cc1 | 4.17% |
| O=C(Nc1n[nH]c2nc(-c3ccc(O)cc3)c(Br)cc12)C1CC1 | 15.3% |
| CN(C)CCOc1ccc(-c2cc(-c3ccc4c(c3)CCC4=NO)c(-c3ccncc3)o2)cc1 | 1.15% |
| COc1ccc(C2=C(N3CCc4ccccc43)C(=O)NC2=O)cc1 | 5.34% |
| CN(c1ccc(NC(=O)Nc2c(Cl)cccc2Cl)cc1)c1ccnc(Nc2cccc(CS(C)(=O)=O)c2)n1 | 19.4% |
| Cc1ccc(C(=O)NC2CCC2)cc1-c1ccc(C(=O)NCC2CC2)cc1 | 9.27% |
| COc1cccc(-n2cnc3c(N/N=C/c4ccncc4)ncnc32)c1 | 5.77% |
| Cc1ccc(C(=O)NC(C)C)cc1-c1ccc(C(=O)NCC2CC2)cc1 | -5.81% |
| NC(=O)Cc1ccccc1Oc1nccc(-c2c(-c3ccc(F)cc3)ncn2C2CCNCC2)n1 | 7.71% |
| O=C1Nc2ccccc2/C1=C/Nc1ccc(-n2cncn2)cc1 | 47.9% |
| c1ccc(Oc2ccc(Nc3ncc(-c4ccccc4)o3)cc2)cc1 | 5.67% |
| COc1cc2ncn(-c3cc(OCc4ccccc4C(F)(F)F)c(C(C)=O)s3)c2cc1OC | 8.19% |
| COc1ccc2ncn(-c3cc(O[C@H](C)c4ccccc4Cl)c(C(N)=O)s3)c2c1 | 9.02% |
| CCc1nccc2c1nc(-c1nonc1N)n2CC | 2.94% |
| CN(C)c1ccc2c(c1)/C(=C/Nc1ccc(S(N)(=O)=O)cc1)C(=O)N2 | 12.5% |
| COc1cc2ncn(-c3cc(OCc4cccs4)c(C(N)=O)s3)c2cc1OC | 7.37% |
